Here are results for 82 compounds from PubChem BioAssay AID540333 (Southern Research Specialized Biocontainment Screening …, 2011).

Hit rate of the full screen: of about 10,000 compounds, about 320 (3.2%) were called active. Cut-off read from the data, not from the text of the source: active = CPE inhibition mostly above about 9.1% (no sharp cut-off); inactive = mostly below about 7.2%. This excerpt belongs to a sample that is enriched for actives.

This test in a line: Dengue virus cytopathic effect inhibitors, cell-based, CPE readout, HTS (AID 540333). As to conditions: Dengue virus CPE inhibition in host cells, at 20 µM; hits give high values.
Take `O=C1S/C(=C/c2ccccc2)C(=O)N1CC(O)Cn1c2ccccc2c2ccccc21` (configuration not stated): the CPE inhibition is 16.2% (active).
Next, `CC/C(=N\NC(=O)C(N)=O)c1ccccc1O`: “inactive”; `O=C(NC1CCCC1)C(c1ccncc1)N(Cc1ccccc1)C(=O)c1ccc(-c2ccccc2)[nH]1` (configuration not stated): 3.1% (inactive); `O=C(COC(=O)CC1c2ccccc2CCN1S(=O)(=O)c1ccccc1)Nc1ccccc1` (configuration not stated): 0.325% (inactive).
Turning to `CC(C)Sc1nnc(CNC(=O)C23CC4CC(CC(C4)C2)C3)n1Cc1ccccc1`, the CPE inhibition was 14.9% (active).
Next, `COc1ccc(C(=O)n2cc(C(=O)c3cc(C)ccc3O)cn2)cc1OC`: 14.3% (active).
Take `O=C(Cc1c[nH]c2ccccc12)NNC(=O)c1ccccc1`: the CPE inhibition is 0.335% (inactive).
As to `COCCNC(=S)N1CCc2cc(OC)c(OC)cc2C1COc1ccc(C(C)C)cc1` (configuration not stated), the CPE inhibition is 15.5% (active).
To `COc1ccc(CCNC(=O)c2ccccc2N(C)S(=O)(=O)c2ccccc2)cc1` belongs “inactive”; to `Cc1ccc(NC(=O)CSc2nn(-c3ccc(Cl)cc3)c(=S)s2)cc1S(=O)(=O)N(C)C`, 2.52% (inactive); to `COc1ccc([C@@H]2C(C#N)=C(N)S[C@@H](c3ccccc3)[C@@H]2[N+](=O)[O-])cc1`, 0.405% (inactive).
Turning to `CCC(C)c1ccccc1NC(=O)COC(=O)c1ccc2[nH]c3c(c2c1)CCCC3` (configuration not stated), the CPE inhibition is 25.9% (active).
In the case of `COC(=O)c1sccc1N/N=C/c1cccc(OC)c1O`, the CPE inhibition is 2.21% (inactive).
Next, `Cc1ccccc1Nc1nc(N)nc(COC(=O)c2ccc(O)cc2)n1`: “inactive”; `O=C(Nc1cccc(Cl)c1)c1ccc(F)c(S(=O)(=O)NCc2ccc3c(c2)OCO3)c1`: 5.79% (inactive).
To `COC(=O)c1cc(CNC(=O)c2ccc(O)c(Cl)c2)ccc1OC` belongs 0.01% (inactive); to `Cc1ccc(NC(=O)c2ccc(NCCN)c([N+](=O)[O-])c2)cc1`, 3.98% (inactive).
As to `C=CCn1c(SCc2ccc(C(=O)Nc3nccs3)cc2)nnc1-c1ccc(C)c(Cl)c1`, the CPE inhibition was 0.44% (inactive).
To `COc1ccc(NS(=O)(=O)c2ccc3nc(COc4ccc(Cl)c(C)c4)[nH]c3c2)cc1` belongs 1.16% (inactive); to `COc1ccc([C@H]2CC(=O)C=C(c3ccccc3)C2)cc1`, 3.05% (inactive).
To `COC(=O)c1c(NC(=O)COC(=O)c2ccc(Cl)cc2[N+](=O)[O-])sc2c1CCCCC2` belongs 3.41% (inactive); to `CC(=O)NN1C(=O)/C(=C/c2ccc(C(C)C)cc2)SC1=S`, “inactive”.
With `Cc1cc(C)nc(NC(=NCCc2c[nH]c3ccccc23)NC(=O)Nc2ccccc2)n1`, the CPE inhibition was 13.5% (active).
`COc1ccc(NC(=S)N2CCN(C(c3ccccc3)c3ccccc3)CC2)cc1OC`: the CPE inhibition is 2.59% (inactive).
As for `Cc1ccc(C)c(NC(=O)COC(=O)c2cccc3c2C(=O)c2ccccc2C3=O)c1`, the CPE inhibition was 0.805% (inactive).
Take `CCOC(=O)C1=C(C)N(Cc2ccccc2)C(=O)NC1c1ccccc1OS(=O)(=O)c1ccccc1[N+](=O)[O-]` (configuration not stated): the CPE inhibition is 14.2% (active).
As to `O=C(COc1cccc2c1CCN(Cc1ccc(Br)cc1)C2=O)NCc1ccco1`, the CPE inhibition is 13.9% (active).
To `Cc1ccccc1-c1ccc(C(=O)NCc2ccccc2)o1` belongs “inactive”; to `O=C1c2cccc(OCc3ccc(F)cc3)c2CCN1Cc1ccccc1`, 11.8% (active); to `COc1cc(NC(=O)CSc2nc3c(C)ccc(C)c3cc2C)c(C(=O)O)cc1OC`, “inactive”.
Regarding `O=C(Cc1cccs1)N/N=C/c1ccco1`, the CPE inhibition is 0.08% (inactive).
For the compound `O=C(CN1C2=NCCCN2c2ccccc21)c1cccc(Br)c1`, the CPE inhibition was 4% (inactive).
Turning to `COc1ccccc1NC(=O)C1=C(C)NC2=C(C(=O)CC(c3ccc(OC)c(OC)c3)C2)C1c1coc2ccccc2c1=O` (configuration not stated), the CPE inhibition was 5.03% (inactive).
Take `O=C(CNC(=O)C1CCCCC1)Nc1cc(Cl)ccc1Cl`: the CPE inhibition entry is “inactive”.
To `NS(=O)(=O)c1ccc(NC(=S)N2CCN(c3ccccc3)CC2)cc1` belongs 0.43% (inactive).
Next, `CC(C)(C)OC(=O)N1CCC(NC(=O)c2ncn(Cc3ccccc3)c2C(=O)NC2CCN(C(=O)OC(C)(C)C)CC2)CC1`: 39.3% (active); `O=C(Nc1cccc(C(F)(F)F)c1)C(Sc1ncnc2ccccc12)c1ccccc1` (configuration not stated): 2.71% (inactive); `Cc1cccc([C@@H]2[C@@H]3C(=O)N(Cc4ccccc4)C(=O)[C@@H]3[C@]3(CC(C)C)C(=O)N(c4cccc(Br)c4)C(=O)N23)c1`: 1.25% (inactive).
Turning to `COC(=O)c1ccc(Oc2c(Cl)cccc2[N+](=O)[O-])cc1`, the CPE inhibition was 0.625% (inactive).
Next, `N#Cc1ccc(C23CC4(C2)[C@H](CN(P(=O)(c2ccccc2)c2ccccc2)[C@@H]4c2ccccc2)C3c2ccc(Cl)nc2)cc1` (some centres not stated): 18.1% (active); `O=C(O)c1cccc(-c2nc3ccccc3[nH]2)c1`: 0.345% (inactive); `N#Cc1c(-c2ccccc2)nc(SCC(=O)Nc2ccccc2)[nH]c1=O`: “inactive”.
Turning to `COC(C(=O)Nc1ccc(Cl)cc1C)c1ccccc1` (configuration not stated), the CPE inhibition was 1.5% (inactive).
Regarding `COc1cc(C=Nc2cccc([N+](=O)[O-])c2C)ccc1OC(C)=O`, the CPE inhibition was 4.63% (inactive).
For `COC(=O)c1ccccc1NC(=S)N(Cc1ccc2c(c1)OCO2)Cc1cc2ccc(C)cc2[nH]c1=O`, the CPE inhibition is 33% (active).
To `O=C(COC(=O)c1oc2ccccc2c1COc1ccccc1)NCCN1C(=O)CSC1=O` belongs 1.47% (inactive); to `c1nc(N2CCC3(CC2)OCCO3)c2[nH]cnc2n1`, “inactive”; to `Cc1ccc(-c2cc(C(F)(F)F)c(C#N)c(=O)[nH]2)cc1`, 0.3% (inactive).
`CC(C)(C)OC(=O)CNC(=O)c1[nH]cnc1C(=O)NC1CCN(C(=O)OC(C)(C)C)CC1`: the CPE inhibition entry is “inactive”.
To `CN(c1cccc(NC(=O)CN(c2ccc(Cl)c(Cl)c2)S(=O)(=O)c2ccccc2)c1)S(C)(=O)=O` belongs 5.86% (inactive); to `CCCNC(=S)N1CCN(C(c2ccccc2)c2ccccc2)CC1`, 9.31% (inactive).
Next, `CC(=O)Nc1ccc(OCC(O)CN2CCCCC2C)cc1` (configuration not stated): 0.255% (inactive); `O=C(CN1CCN(Cc2ccccc2)CC1)Nc1ccc(S(=O)(=O)N2CCOCC2)cc1`: “inactive”.
To `COc1ccccc1NCc1ccc([N+](=O)[O-])s1` belongs “inactive”.
Take `Cn1c2ccccc2c(=O)c2c(=O)n(C3CCCCCC3)c(C3CCCCC3)nc21`: the CPE inhibition entry was “inactive”.
Next, `O=C(c1cc(-c2ccccc2)nn1CC1CC(c2cccnc2)=NO1)N1CCOCC1` (configuration not stated): 0.185% (inactive); `Cc1ccccc1OCCNC(=O)/C=C/c1ccccc1`: “inactive”.
As for `Cc1ccc(NC(=O)CCNC(=O)c2ccccc2Cl)cc1S(=O)(=O)N(C)C`, the CPE inhibition is 0.01% (inactive).
To `CCS(=O)(=O)c1nc(S(=O)(=O)c2ccc(Cl)cc2)c(N2CCc3ccccc3C2)s1` belongs 0.63% (inactive); to `COc1ccc(N=C2SC(CC(=O)Nc3ccccc3F)C(=O)N2Cc2ccco2)cc1` (configuration not stated), 0.295% (inactive).
To `O=S(=O)(c1ccccc1)N1CCN(C(=S)Nc2ccc(F)cc2)CC1` belongs 1.81% (inactive).
Next, `COc1ccc(/C=N/OCC(=O)NC(c2ccccc2)c2ccccc2)cc1OC`: 7.42% (inactive); `Cc1ccc(C(=O)N/C(=C/c2ccco2)C(=O)NCCc2c[nH]c3ccccc23)cc1`: 0.17% (inactive).
For `CCOc1ccc(Oc2c(/C=N/NC(=O)COc3ccccc3OC)c(C)nn2-c2ccccc2)cc1`, the CPE inhibition result was “inactive”.
On to `O=C(COc1ccc(Cl)cc1)OCC(=O)N1CCCc2ccccc21`, for which the CPE inhibition entry was “inactive”.
`Cc1ccc(-c2nn(-c3ccccc3)cc2/C=C/C(=O)Nc2nccs2)cc1`: the CPE inhibition was 3.35% (inactive).
To `Cc1cccc(NCCC#N)c1` belongs “inactive”; to `CCCCNc1c(-c2cccc(-c3ccc(OC)cc3)c2)nc2cc(C)ccn12`, “inactive”; to `O=C(Nc1cccc(Cl)c1)Nc1ccc2c(c1)C(=O)OC2`, “inactive”.
Regarding `O=[N+]([O-])c1ccc(-c2nnc(-c3ccccc3)c(NCCCO)n2)cc1`, the CPE inhibition entry was “inactive”.
Take `CCOC(=O)CC1C(=O)NCCN1C(=S)Nc1ccccc1` (configuration not stated): the CPE inhibition is 0.585% (inactive).
To `Cc1cc(C)nc(N/N=C/C2=C(N3CCOCC3)C(=C/c3ccccc3)/CC2)n1` belongs 9.78% (active); to `CCN(C(=O)COC(=O)c1cc(NS(=O)(=O)c2ccc(Cl)c([N+](=O)[O-])c2)ccc1O)C1CCCCC1`, 17.4% (active); to `S=C(NCCc1ccccc1)N/N=C/c1ccccc1Cl`, 18.4% (active).
To `CNc1nc(Nc2ccc(C)c(Cl)c2)nc(N)c1[N+](=O)[O-]` belongs 9.08% (active).
For the compound `O=S(=O)(c1ccc(-c2csc(Nc3ccc(Br)cc3)n2)cc1)N1CCCC1`, the CPE inhibition is 5.89% (inactive).
Consider `CC(C)CC(=O)NC(c1ccccc1Cl)c1c(O)ccc2ccccc12` (configuration not stated), for which the CPE inhibition is 69% (active).
To `O=C(NC(=S)NC1CCCC1)c1ccccc1Br` belongs 0.11% (inactive); to `CC(=O)c1c(C)[nH]c(C(=O)Nc2nc(-c3ccc(-c4ccccc4)cc3)cs2)c1C`, 4.52% (inactive); to `Cc1ccc(NC(=O)c2cccs2)cc1S(=O)(=O)Nc1cccc(Cl)c1`, 7.68% (inactive).
To `CC(C)(C)N1C(=O)[C@H]2[C@@H](c3ccc(Br)cc3)N3C(=O)N(c4cccc(Cl)c4)C(=O)[C@@]3(Cc3ccccc3)[C@H]2C1=O` belongs 31.9% (active); to `CSc1ccc(/C=N/NC(=O)COc2ccc(Br)cc2Cl)cc1`, 3.23% (inactive).
